# Reference: PubChem BioAssay (NCATS)
# Values without a mark were called inactive. The call rests on the fitted dose curve; in most records, active means well fitted curve in the direction sought with a large enough effect; inconclusive means small, poorly fitted or top-dose-only effect, or another doubt; inactive means no such curve, though single readings can be large; an effect the other way counts as inactive or inconclusive. Inconclusive results are not listed.
# Target: Glucagon-like peptide 1 receptor (Homo sapiens) (UniProt P43220)
# Assay: qHTS of GLP-1 Receptor Agonists: LOPAC Validation (AID 624148);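 further: luminescence from a luciferase reporter switched on by cAMP; higher luminescence signal means agonism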
# Conditions: GLP-1R agonist cell assay; series mostly up to 46.1 µM; activation: at the top concentration
# Outline: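 Agonism scored as increased luciferase luminescence driven by cAMP in HEK293 clones carrying GLP-1R. Cells settled 12 hours, received compound for 4-6 hr at 37 deg C, 5% CO2, and were read after 12 min detection reagent at RT.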
# Further: 0% is about no effect.
# Sequence of Glucagon-like peptide 1 receptor (Homo sapiens) (P43220 whole entry, looked up): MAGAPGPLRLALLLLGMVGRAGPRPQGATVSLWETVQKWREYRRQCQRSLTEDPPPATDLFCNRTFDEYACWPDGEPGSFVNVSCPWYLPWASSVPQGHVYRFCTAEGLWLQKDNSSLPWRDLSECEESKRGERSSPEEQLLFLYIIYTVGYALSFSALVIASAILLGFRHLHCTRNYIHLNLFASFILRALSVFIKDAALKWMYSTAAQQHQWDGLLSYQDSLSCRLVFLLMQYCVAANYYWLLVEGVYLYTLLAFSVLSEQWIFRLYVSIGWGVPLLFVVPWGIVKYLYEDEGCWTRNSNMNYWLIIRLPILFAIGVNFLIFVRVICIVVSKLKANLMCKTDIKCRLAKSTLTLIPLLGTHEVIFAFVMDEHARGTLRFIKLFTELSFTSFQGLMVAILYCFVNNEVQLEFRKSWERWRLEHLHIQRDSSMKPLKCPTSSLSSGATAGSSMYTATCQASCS
row,SMILES,activation
1,CC(C)(Oc1ccc(CCNC(=O)c2ccc(Cl)cc2)cc1)C(=O)O,0.521%
2,CCN(CC)CCNC(=O)c1cc(S(C)(=O)=O)ccc1OC,1.3%
3,NC/C=C/C(=O)O,1.7%
4,CC(=O)OCC1=C(C(=O)O)N2C(=O)[C@@H](NC(=O)Cc3cccs3)[C@H]2SC1,-1.81%
5,CNCCC(Oc1ccccc1OC)c1ccccc1 (configuration not stated),0.763%
6,NC(=O)c1ncn([C@@H]2O[C@H](CO)[C@@H](O)[C@H]2O)c1O,0.318%
7,CC(=O)Oc1cc(C(C)C)c(OCCN(C)C)cc1C,-1.86%
8,CCCN(CCC)CCc1cccc2c1CC(=O)N2,-1.16%
9,O=C(CCNNC(=O)c1ccncc1)NCc1ccccc1,-1.82%
10,CCn1ccnc1CC1COc2ccccc2O1 (configuration not stated),5.65%
11,CC(=O)[C@]1(O)Cc2c(O)c3c(c(O)c2[C@@H](O[C@H]2C[C@H](N)[C@H](O)[C@H](C)O2)C1)C(=O)c1ccccc1C3=O,-0.69%
12,Cc1ccc(Cl)c(Nc2ccccc2C(=O)O)c1Cl,-1.97%
13,CCN(CC)CCNC(=O)c1ccc(NC(C)=O)cc1,-0.859%
14,CN(C)C(=O)Oc1cccc([N+](C)(C)C)c1,0.599%
15,CN(C)CC/C=C1\c2ccccc2COc2ccccc21,-0.667%
16,CN1C(=O)CC[C@H]1c1cccnc1,-1.31%
17,COCCc1ccc(OCC(O)CNC(C)C)cc1 (configuration not stated),-1.82%
18,CCO/C([O-])=N/c1c[n+](N2CCOCC2)no1,-1.19%

row,SMILES,activation
1,O=C(O)CN(CCN(CC(=O)O)CC(=O)O)CCN(CC(=O)O)CC(=O)O,-1.97%
2,C[N+](C)(C)CCCCCCCCCC[N+](C)(C)C,-1.83%
3,CC(C)[N+](C)(CCOC(=O)C1c2ccccc2Oc2ccccc21)C(C)C,-2.1%
4,CCOC(=O)C1=C(C)NC(C)=C(C(=O)OC)C1c1cccc([N+](=O)[O-])c1 (configuration not stated),1.93%
5,CC(C)(C)c1ccc(C(=O)CCCN2CCC(OC(c3ccccc3)c3ccccc3)CC2)cc1,-1.9%
6,CCOC(=O)c1cnc2c(cnn2CC)c1NN=C(C)C,9.31%
7,C[C@]12CCC(=O)C=C1CC[C@@H]1[C@@H]2CC[C@@]2(C)[C@H]1CC[C@]2(O)C(=O)CO,-1.28%
8,CN1CCN(C2=Nc3ccccc3Oc3ccc(Cl)cc32)CC1,-1.73%
9,C[N+](C)(C)CCOC(=O)CCC(=O)OCC[N+](C)(C)C,-1.7%
10,CNC1(C)C2CCC(C2)C1(C)C (configuration not stated),-1.63%
11,C[N+](C)(C)CCOC(N)=O,9.99%
12,CCN1CCC[C@H]1CNC(=O)c1c(O)c(Cl)cc(Cl)c1OC,-1.78%
13,CO[C@@]1(NC(=O)CSCC#N)C(=O)N2C(C(=O)O)=C(CSc3nnnn3C)CS[C@@H]21,0.603%
14,CCN1CCc2nc(N)oc2CC1,-1.25%
15,NCCCNCCSP(=O)(O)O,-1.52%
16,Brc1c(NC2=NCCN2)ccc2nccnc12,-0.583%
17,CN1CCN(CC(=O)N2c3ccccc3C(=O)Nc3cccnc32)CC1,-1.65%
18,Cc1ccc(=O)n(-c2ccccc2)c1,-2.01%

# System: not listed separately
# Assay: qHTS of Nrf2 Activators: LOPAC Validation (AID 624149)
# Conditions: Nrf2/ARE reporter cell assay; series mostly up to 46.1 µM; activation: at the top concentration
# Outline: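 Cells (AREc32_Fluc) are plated at 1000 per well in OPTI-MEM containing 5% FBS and left overnight. Compounds are pinned in and incubated 24 hr at 37 deg C, and firefly luciferase is detected with Steady-Glo.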
row,SMILES,activation
1,CC(C)(Oc1ccc(CCNC(=O)c2ccc(Cl)cc2)cc1)C(=O)O,-2.11%
2,CCN(CC)CCNC(=O)c1cc(S(C)(=O)=O)ccc1OC,-0.971%
3,NC/C=C/C(=O)O,1.07%
4,CC(=O)OCC1=C(C(=O)O)N2C(=O)[C@@H](NC(=O)Cc3cccs3)[C@H]2SC1,7.55%
5,CNCCC(Oc1ccccc1OC)c1ccccc1 (configuration not stated),-1.84%
6,NC(=O)c1ncn([C@@H]2O[C@H](CO)[C@@H](O)[C@H]2O)c1O,-0.814%
7,CC(=O)Oc1cc(C(C)C)c(OCCN(C)C)cc1C,-1.87%
8,CCCN(CCC)CCc1cccc2c1CC(=O)N2,-1.33%
9,O=C(CCNNC(=O)c1ccncc1)NCc1ccccc1,-1.81%
10,CCn1ccnc1CC1COc2ccccc2O1 (configuration not stated),-0.666%
11,CC(=O)[C@]1(O)Cc2c(O)c3c(c(O)c2[C@@H](O[C@H]2C[C@H](N)[C@H](O)[C@H](C)O2)C1)C(=O)c1ccccc1C3=O,-1.47%
12,Cc1ccc(Cl)c(Nc2ccccc2C(=O)O)c1Cl,-1.24%
13,CCN(CC)CCNC(=O)c1ccc(NC(C)=O)cc1,-1.56%
14,CN(C)C(=O)Oc1cccc([N+](C)(C)C)c1,-1.44%
15,CN(C)CC/C=C1\c2ccccc2COc2ccccc21,-1.86%
16,CN1C(=O)CC[C@H]1c1cccnc1,-2.32%
17,COCCc1ccc(OCC(O)CNC(C)C)cc1 (configuration not stated),0.835%
18,CCO/C([O-])=N/c1c[n+](N2CCOCC2)no1,-1.28%

row,SMILES,activation
1,O=C(O)CN(CCN(CC(=O)O)CC(=O)O)CCN(CC(=O)O)CC(=O)O,0.361%
2,C[N+](C)(C)CCCCCCCCCC[N+](C)(C)C,-1.68%
3,CC(C)[N+](C)(CCOC(=O)C1c2ccccc2Oc2ccccc21)C(C)C,-2.41%
4,CCOC(=O)C1=C(C)NC(C)=C(C(=O)OC)C1c1cccc([N+](=O)[O-])c1 (configuration not stated),-1.22%
5,CC(C)(C)c1ccc(C(=O)CCCN2CCC(OC(c3ccccc3)c3ccccc3)CC2)cc1,-1.38%
6,CCOC(=O)c1cnc2c(cnn2CC)c1NN=C(C)C,-1.53%
7,C[C@]12CCC(=O)C=C1CC[C@@H]1[C@@H]2CC[C@@]2(C)[C@H]1CC[C@]2(O)C(=O)CO,0.839%
8,CN1CCN(C2=Nc3ccccc3Oc3ccc(Cl)cc32)CC1,-2.05%
9,C[N+](C)(C)CCOC(=O)CCC(=O)OCC[N+](C)(C)C,0.897%
10,CNC1(C)C2CCC(C2)C1(C)C (configuration not stated),-1.09%
11,C[N+](C)(C)CCOC(N)=O,0.367%
12,CCN1CCC[C@H]1CNC(=O)c1c(O)c(Cl)cc(Cl)c1OC,-0.975%
13,CO[C@@]1(NC(=O)CSCC#N)C(=O)N2C(C(=O)O)=C(CSc3nnnn3C)CS[C@@H]21,0.971%
14,CCN1CCc2nc(N)oc2CC1,-2.06%
15,NCCCNCCSP(=O)(O)O,0.977%
16,Brc1c(NC2=NCCN2)ccc2nccnc12,-1.89%
17,CN1CCN(CC(=O)N2c3ccccc3C(=O)Nc3cccnc32)CC1,-2.05%
18,Cc1ccc(=O)n(-c2ccccc2)c1,-1.31%
